# Laboratory results taken from the supplement of paper PMC3545927.
# Some of the results follow. The hit rate among all sequences tested is not known here.
# Target: furin, P09958
# Assay: furin cleavage Z-score vs untreated control; higher = more cleavage, active = 3.5 or more, inactive = 1 or less, 8 variable residues between constant flanks
# Outline: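 Sequencing of released DNA, tagged with adapters by PCR, gave read counts used as abundance. That DNA was freed when purified furin cut N-terminally bead-bound 8-mer peptides fused to a cDNA oligonucleotide, in 0.01 ml reactions at 1:10 enzyme:substrate in 50 mM HEPES pH 7.5 with CaCl2 and NaCl, lasting 7.5, 15 or 30 min. The cleavage Z-score was the lowess-adjusted log count versus furin-free reactions, scaled by median absolute deviation.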
# Sequence of furin, P09958 (P09958 whole entry): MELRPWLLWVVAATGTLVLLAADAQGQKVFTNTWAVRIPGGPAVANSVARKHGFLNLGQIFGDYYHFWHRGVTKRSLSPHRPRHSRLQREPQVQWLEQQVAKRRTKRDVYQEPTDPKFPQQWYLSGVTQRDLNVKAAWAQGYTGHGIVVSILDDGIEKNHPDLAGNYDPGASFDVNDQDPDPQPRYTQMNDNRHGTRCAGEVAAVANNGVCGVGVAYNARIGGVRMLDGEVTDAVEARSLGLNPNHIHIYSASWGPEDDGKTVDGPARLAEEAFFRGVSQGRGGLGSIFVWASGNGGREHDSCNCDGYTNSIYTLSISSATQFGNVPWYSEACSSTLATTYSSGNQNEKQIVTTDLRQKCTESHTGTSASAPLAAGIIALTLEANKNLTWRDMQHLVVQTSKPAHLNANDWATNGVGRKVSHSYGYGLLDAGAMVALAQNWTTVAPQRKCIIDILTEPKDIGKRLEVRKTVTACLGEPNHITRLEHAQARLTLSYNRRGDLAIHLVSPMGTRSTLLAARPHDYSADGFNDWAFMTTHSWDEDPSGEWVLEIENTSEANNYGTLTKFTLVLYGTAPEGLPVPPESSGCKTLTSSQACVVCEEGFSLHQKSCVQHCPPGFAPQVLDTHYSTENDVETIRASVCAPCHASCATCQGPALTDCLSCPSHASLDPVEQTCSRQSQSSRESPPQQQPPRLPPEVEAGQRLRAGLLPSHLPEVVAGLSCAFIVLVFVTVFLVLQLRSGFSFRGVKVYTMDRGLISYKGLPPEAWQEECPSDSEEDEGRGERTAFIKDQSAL
Sequence,furin cleavage Z-score (7.5 min),furin cleavage Z-score (15 min),furin cleavage Z-score (30 min)
CAMEECVQHLAGNASASA [HC23],0.873 (inactive),1.67,1.34
CASGPWITPRAGNASASA [HC460],-0.377 (inactive),1.52,-0.355 (inactive)
CADGGRVSRSAGNASASA [FS-223],3.4,4.59 (active),5.66 (active)
CAITNRPPRSAGNASASA [FS-1216],2.7,5.07 (active),2.23
CAITSRIIRSAGNASASA [FS-1217],9.87 (active),8.44 (active),6.88 (active)
CATTPCSSSWAGNASASA [HC1897],-0.808 (inactive),1.71,-0.0324 (inactive)
CAEATTPCSGAGNASASA [HC1963],-1.21 (inactive),-0.00595 (inactive),0.567 (inactive)
CAREMEECSQAGNASASA [HC1793],0.916 (inactive),-0.677 (inactive),1.51
CAWETARHTPAGNASASA [HC1569],0.673 (inactive),0.503 (inactive),-0.633 (inactive)
CAPKGPVIQMAGNASASA [HC707],-0.0909 (inactive),0.949 (inactive),0.762 (inactive)
CAVVNCSMSYAGNASASA [HC2041],0.601 (inactive),1.6,-0.0752 (inactive)
CATARRHGRDAGNASASA [FS-878],6.42 (active),7.12 (active),6.27 (active)
CAAPGRDGRDAGNASASA [FS-397],-0.000356 (inactive),-1.26 (inactive),-0.555 (inactive)
CATAARRLRDAGNASASA [FS-382],1.54,3.67 (active),3.74 (active)
CAGRTGRGKPAGNASASA [HC905],-1.05 (inactive),-0.843 (inactive),-1.55 (inactive)
CARKKRLENRAGNASASA [FS-2214],1.32,0.582 (inactive),0.84 (inactive)

Sequence,furin cleavage Z-score (7.5 min),furin cleavage Z-score (15 min),furin cleavage Z-score (30 min)
CARKKRIKRRAGNASASA [FS-2266],13.1 (active),14.5 (active),11.5 (active)
CADSSRIKRRAGNASASA [FS-1449],8.08 (active),10.6 (active),8.94 (active)
CADISRIKRGAGNASASA [FS-756],2.64,4.17 (active),2.27
CAHKSRKERRAGNASASA [FS-536],1.88,4.97 (active),3.69 (active)
CAWVCCSMSYAGNASASA [HC1988],0.172 (inactive),0.44 (inactive),1.05
CARPLRGVSGAGNASASA [FS-3018],-0.934 (inactive),-0.697 (inactive),-0.66 (inactive)
CAEAALENLVAGNASASA [HC533],-0.446 (inactive),-0.46 (inactive),-1.1 (inactive)
CARLKKIKDDAGNASASA [FS-1740],-0.946 (inactive),-0.774 (inactive),-1.39 (inactive)
CARLDRHVFIAGNASASA [FS-2042],-0.675 (inactive),-1.39 (inactive),-0.0693 (inactive)
CARLKRHPEEAGNASASA [FS-2276],1.2,3.98 (active),3.45
CARLKRVVPDAGNASASA [FS-2221],3.21,5.12 (active),6 (active)
CARLKRAVSEAGNASASA [FS-2704],8.88 (active),10.6 (active),7.25 (active)
CARLKRIVFDAGNASASA [FS-2570],0.11 (inactive),0.63 (inactive),1.98
CARLKRAVWIAGNASASA [FS-2989],5.97 (active),7.83 (active),8.13 (active)
CARLKRTNGNAGNASASA [FS-1963],0.424 (inactive),2.26,1.1
CARLKRRQEEAGNASASA [FS-2709],-0.805 (inactive),0.691 (inactive),1.04
